Experimental data as given in publication PMC4336329 (PLoS ONE, 2015).
The whole screen tested about 310,000 compounds, of which about 14,000 (4.5%) showed an effect of 50% or more. Effects have a minus sign here. This excerpt belongs to a sample that is enriched for strong results.

Biological target: human ether-à-go-go-related gene (hERG) potassium channel (human, UniProt Q12809)
Test: primary screen, population patch clamp on CHO cells stably expressing hERG; higher = less effect of the substance
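Also: peak tail current of the secondary pulse compared with the same well before compound.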

human ether-à-go-go-related gene (hERG) potassium channel, sequence (Q12809 whole entry, looked up): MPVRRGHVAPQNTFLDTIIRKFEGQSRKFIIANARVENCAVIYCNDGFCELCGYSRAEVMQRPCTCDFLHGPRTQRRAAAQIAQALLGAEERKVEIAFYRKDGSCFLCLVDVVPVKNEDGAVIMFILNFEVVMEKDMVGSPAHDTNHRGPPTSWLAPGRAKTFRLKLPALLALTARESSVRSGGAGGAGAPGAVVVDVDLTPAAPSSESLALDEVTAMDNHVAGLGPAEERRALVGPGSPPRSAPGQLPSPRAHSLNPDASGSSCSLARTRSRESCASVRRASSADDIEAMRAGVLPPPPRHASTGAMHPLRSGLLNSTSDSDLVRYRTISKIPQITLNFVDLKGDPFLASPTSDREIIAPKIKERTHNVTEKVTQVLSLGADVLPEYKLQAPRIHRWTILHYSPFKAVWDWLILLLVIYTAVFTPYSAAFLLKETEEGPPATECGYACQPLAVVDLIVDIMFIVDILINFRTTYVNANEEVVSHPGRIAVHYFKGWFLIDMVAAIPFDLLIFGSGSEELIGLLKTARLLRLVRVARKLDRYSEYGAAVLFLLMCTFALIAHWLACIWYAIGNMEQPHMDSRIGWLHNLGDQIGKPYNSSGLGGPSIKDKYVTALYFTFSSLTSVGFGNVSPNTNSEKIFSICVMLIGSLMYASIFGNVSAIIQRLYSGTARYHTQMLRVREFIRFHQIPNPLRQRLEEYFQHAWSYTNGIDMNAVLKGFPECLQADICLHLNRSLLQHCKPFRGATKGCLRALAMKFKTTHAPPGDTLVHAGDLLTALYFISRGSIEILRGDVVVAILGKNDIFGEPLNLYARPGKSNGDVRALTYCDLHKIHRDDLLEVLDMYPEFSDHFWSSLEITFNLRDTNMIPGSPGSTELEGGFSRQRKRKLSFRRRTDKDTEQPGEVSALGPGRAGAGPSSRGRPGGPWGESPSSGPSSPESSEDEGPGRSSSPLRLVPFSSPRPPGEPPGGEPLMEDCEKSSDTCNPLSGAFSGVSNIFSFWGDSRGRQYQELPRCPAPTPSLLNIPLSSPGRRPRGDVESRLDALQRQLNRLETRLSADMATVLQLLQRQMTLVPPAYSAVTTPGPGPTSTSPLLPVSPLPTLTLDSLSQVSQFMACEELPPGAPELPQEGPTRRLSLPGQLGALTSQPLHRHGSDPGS

`COc1ccc(S(=O)(=O)NCc2cccnc2)cc1NC(=O)c1ccccc1` was tested. Which “hERG current change (%, negative = inhibition) at 10uM” value did it give?
Its value is -3.99%.

For `O=c1c2ccccc2nc(Cc2ccccc2)n1-c1ccccc1`, which “hERG current change (%, negative = inhibition) at 10uM” value is on record?
Its value is -20.9%.

With `COc1ccccc1N1CCN(C2=Nc3cccc4cccc2c34)CC1` as the molecule, how does the “hERG current change (%, negative = inhibition) at 10uM” value read?
The value was -71.5%.

With `Cl.FC(F)(F)c1cccc(N2CCNCC2)c1` as the molecule, how does the “hERG current change (%, negative = inhibition) at 10uM” value read?
Its value is -13.3%.

For `FC(F)(F)c1cccc(CNC2CCN(Cc3ccccc3)CC2)c1`, which “hERG current change (%, negative = inhibition) at 10uM” value is on record?
Its value is -28.3%.

How did the “hERG current change (%, negative = inhibition) at 10uM” value turn out when `Cc1ccc(S(=O)(=O)N2CCC(N3CCCCCC3)CC2)cc1` was run?
The value was -23.2%.

Which “hERG current change (%, negative = inhibition) at 10uM” value does the source give for `CCOC(=O)N1CCN(C(=O)CS(=O)(=O)Cc2nc(-c3ccccc3F)oc2C)CC1` here?
The value was -13.6%.

For `COc1cc(C(=S)N2CCOCC2)ccc1OC(=O)c1cc([N+](=O)[O-])cc([N+](=O)[O-])c1`, which “hERG current change (%, negative = inhibition) at 10uM” value is on record?
The value was 0.943%.

Which “hERG current change (%, negative = inhibition) at 10uM” value does the source give for `C/C(=N\NC(=O)CNC(=O)c1ccc(Br)cc1)c1ccco1` here?
Its value is 5.38%.

Which “hERG current change (%, negative = inhibition) at 10uM” value does the source give for `Fc1ccccc1C(c1nnnn1Cc1ccc2c(c1)OCO2)N1CCN(Cc2ccccc2)CC1` (centres unmarked) here?
The value was -55.3%.

For `Cc1ccc(NS(=O)(=O)c2ccc(C(=O)NNC(=O)c3ccccc3O)cc2)cc1`, which “hERG current change (%, negative = inhibition) at 10uM” value is on record?
Its value is 0.906%.

`O=C(C[n+]1ccn(CCCNP2(=O)C=C(c3ccccc3)OC(c3ccccc3)=C2)c1)c1cccs1.[Br-]` was tested. Which “hERG current change (%, negative = inhibition) at 10uM” value did it give?
The value was -44.7%.

Which “hERG current change (%, negative = inhibition) at 10uM” value does the source give for `COCCCNC(=O)COc1ccc(Br)cc1Cl` here?
Its value is -7.88%.

Which “hERG current change (%, negative = inhibition) at 10uM” value does the source give for `COc1ccc(-c2cn3cccnc3n2)cc1F` here?
The value was 12.2%.

For `COc1ccc(/C=C(\NC(=O)c2ccc(OC)c(OC)c2)C(=O)N2CCN(C)CC2)cc1`, which “hERG current change (%, negative = inhibition) at 10uM” value is on record?
Its value is -19.4%.

How did the “hERG current change (%, negative = inhibition) at 10uM” value turn out when `COc1ccc(N2CC(O)(c3ccc(OC(F)F)cc3)[N+]3=C2CCCC3)cc1.[Br-]` (centres unmarked) was run?
Its value is -70%.

For `Nc1nc2n(n1)C(c1cccs1)CC(c1ccccc1)N2` (centres unmarked), which “hERG current change (%, negative = inhibition) at 10uM” value is on record?
The value was -23.5%.

For `COc1ccc(N2CCN(C(=O)c3cc(C4CC4)nn3-c3ccccc3)CC2)cc1`, which “hERG current change (%, negative = inhibition) at 10uM” value is on record?
Its value is -44.4%.

How did the “hERG current change (%, negative = inhibition) at 10uM” value turn out when `COc1cccc(CN2CCC(C(=O)N3CCN(Cc4ccc5c(c4)OCO5)CC3)CC2)c1OC` was run?
The value was -39.5%.

For `Cc1ccc(C(=O)N/C(=C\c2cccnc2)C(=O)N2CCCC2)cc1`, which “hERG current change (%, negative = inhibition) at 10uM” value is on record?
Its value is -1.72%.

For `Cc1nc(N2CCN(C)CC2)c2c3c(sc2n1)CCCC3`, which “hERG current change (%, negative = inhibition) at 10uM” value is on record?
The value was -11.4%.

`CCOC(=O)/C=C1\CN(Cc2cc(OC)c(OC)c(OC)c2)S(=O)(=O)c2ccc(C(F)(F)F)cc21` was tested. Which “hERG current change (%, negative = inhibition) at 10uM” value did it give?
Its value is -11.3%.

How did the “hERG current change (%, negative = inhibition) at 10uM” value turn out when `O=C(O)C1Sc2[nH]c(=O)sc2C2c3cc(Cl)ccc3OC(=O)C12` (centres unmarked) was run?
The value was 14.5%.

For `Cc1cc(OCCSc2nnc(-c3cccs3)n2C)ccc1Cl`, which “hERG current change (%, negative = inhibition) at 10uM” value is on record?
The value was -22.5%.

`OCC[C@H]1C[C@@H](O)[C@H](O)[C@]2(OCc3ccccc32)O1` was tested. Which “hERG current change (%, negative = inhibition) at 10uM” value did it give?
The value was -0.346%.

For `COc1ccc(C(=O)N2CCCC(CCC(=O)NCc3ccc(F)c(F)c3)C2)cc1F` (centres unmarked), which “hERG current change (%, negative = inhibition) at 10uM” value is on record?
Its value is -22.8%.

With `COc1ccc(S(=O)(=O)NCc2ccncc2)cc1NC(=O)c1ccc(Cl)cc1` as the molecule, how does the “hERG current change (%, negative = inhibition) at 10uM” value read?
Its value is -67.4%.

With `CCC(C)C(=O)Nc1ccc([N+](=O)[O-])cc1OC` (centres unmarked) as the molecule, how does the “hERG current change (%, negative = inhibition) at 10uM” value read?
Its value is 4.15%.

How did the “hERG current change (%, negative = inhibition) at 10uM” value turn out when `CN(CC(=O)Nc1ccc(C(N)=O)cc1)CC(=O)Nc1ccccc1Cl` was run?
The value was -5.04%.

With `O=C(CN1C(=O)COc2ccccc21)NCCN1CCCC1` as the molecule, how does the “hERG current change (%, negative = inhibition) at 10uM” value read?
The value was 13.6%.

How did the “hERG current change (%, negative = inhibition) at 10uM” value turn out when `COCCN(C(=O)c1cccc(N2C(=O)CCC2=O)c1)c1nc(-c2ccc([N+](=O)[O-])cc2)cs1` was run?
Its value is -50.2%.

For `Cc1ccc(-n2c(SCC(=O)NCc3ccco3)nc3c(sc4ccccc43)c2=O)cc1`, which “hERG current change (%, negative = inhibition) at 10uM” value is on record?
The value was 14.8%.

Which “hERG current change (%, negative = inhibition) at 10uM” value does the source give for `Cc1cc(C(=O)Nc2ccc3ccccc3c2)c(C)o1` here?
The value was 6.68%.

`COc1c(C)cc(C(=O)C2CCCN(Cc3cnc(N4CCOCC4)s3)C2)cc1C` (centres unmarked) was tested. Which “hERG current change (%, negative = inhibition) at 10uM” value did it give?
Its value is -8.64%.

`CCCCS(=O)CC(COc1ccc(Cl)cc1)OC(=O)c1ccccc1` (centres unmarked) was tested. Which “hERG current change (%, negative = inhibition) at 10uM” value did it give?
Its value is -56.3%.

For `COc1ccc(C(=O)C2CCCN(C(=O)c3noc4c3CCCC4)C2)cc1F` (centres unmarked), which “hERG current change (%, negative = inhibition) at 10uM” value is on record?
The value was -39.9%.

`CCCCCc1ccc(OCCCC[n+]2ccc(C)cc2)c(CCCCC)c1.[Cl-]` was tested. Which “hERG current change (%, negative = inhibition) at 10uM” value did it give?
Its value is -77%.

With `CSc1nnc(C)c(=O)n1COC(=O)c1ccc(S(=O)(=O)N2CCCC2)cc1` as the molecule, how does the “hERG current change (%, negative = inhibition) at 10uM” value read?
Its value is -22.8%.

For `COc1ccc(C(=O)C2CCCN(C(=O)CSC)C2)cc1OC` (centres unmarked), which “hERG current change (%, negative = inhibition) at 10uM” value is on record?
The value was 8.85%.

`COc1ccc2c(c1)c(C(C)=O)c(C)n2CCc1ccc(OC)c(OC)c1` was tested. Which “hERG current change (%, negative = inhibition) at 10uM” value did it give?
Its value is -6.52%.

Which “hERG current change (%, negative = inhibition) at 10uM” value does the source give for `CCOc1ccc(NC(=O)CN(C)C(=O)c2cccnc2Sc2ccc(Cl)cc2)cc1OCC` here?
The value was -52.4%.

`COc1ccc(CCNC(=S)NC(=O)c2cccc(Cl)c2)cc1OC` was tested. Which “hERG current change (%, negative = inhibition) at 10uM” value did it give?
Its value is 1.73%.

For `CC(C)C[C@H]1CN=C(Nc2ccccc2)N1CCCC1CCCC1`, which “hERG current change (%, negative = inhibition) at 10uM” value is on record?
The value was -65.9%.

`O=C(O)CCCNC(=O)Cc1ccccc1` was tested. Which “hERG current change (%, negative = inhibition) at 10uM” value did it give?
Its value is 5.08%.
